Results reported in PubChem BioAssay (NCATS).
Records with an inconclusive call do not appear. Calls of active or inactive are those of the source. Unless noted, calls come from the whole dose curve; as a rule, active = well fitted curve in either direction with a large enough effect (not every such curve was filed as active); inconclusive = small, poorly fitted or top-dose-only effect, or another doubt; inactive = flat fitted curve, though single readings scatter.

Assays:
[1] = target: Lysosomal acid glucosylceramidase (Homo sapiens) (UniProt P04062); test: Glucocerebrosidase-p2 (AID 348; in the data active = potency below about 10 µM; note: potency is the fitted concentration of half-maximal effect); conditions: purified GBA, blue fluorogenic substrate, 40 min
How it was run: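 Normal human glucocerebrosidase (0.2 nM) with blue fluorogenic substrate (80 uM final) in citrate/phosphate pH 5.9 with 10mM sodium taurocholate, 0.01% tween-20; 40 min RT, NaOH/glycine stop; fluorescence Ex 365/Em 440; AC50 from a titration from 0.6 nM upwards.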

[2] = target: Cytochrome P450 1A2 (Homo sapiens) (UniProt P05177); test: p450-cyp1a2 (AID 410; calls by dose curve; note: potency is the fitted concentration of half-maximal effect;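 for activity change, negative = inhibition: -100% = full effect of reference inhibitor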); conditions: recombinant CYP1A2, luciferin-ME demethylation, luminescence; series mostly up to 57 µM
How it was run: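 O-Demethylation of luciferin 6' methyl ether by human CYP1A2 is monitored as luciferase luminescence. Substrate sits at Km (100uM); enzyme is 20nM. Values are scaled to 57 uM furafylline as maximal inhibition.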

[3] = NFAT Signaling Pathway (AID 444); conditions: Jurkat NFAT-bla M1, carbachol, beta-lactamase ratio, 5 h; at 7.69 µM (top of the series) unless noted;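 note: carbachol stimulus at about its EC50 of 1 µM final; % is set by controls: 0 for no effect and ±100 for the full control effect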
How it was run: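 Read-out: CCF4 FRET ratio (460 nm/530 nm) after 1 h RT dye loading, used for %activity and AC50 from titration series. Cells: Jurkat NFAT-β-lactamase/M1 line, treated with compound plus 1 uM carbachol for 5 h, 37 °C.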

[4] = Stat Signaling Pathway (AID 446); conditions: ME-180 SIE beta-lactamase reporter, IL-6 stimulated, 5 h; at 7.69 µM (top of the series) unless noted;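 note: ME-180 cervical cancer cells given 40 pM IL-6 alongside compound; SIE-controlled beta-lactamase reporter measured as 460/530 nm FRET emission ratio; % is set by controls: 0 for no effect and ±100 for the full control effect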
How it was run: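 FRET read-out (405 nm excitation, 460/530 nm emission) of a beta-lactamase reporter under a STAT-inducible element in ME-180 cervical carcinoma cells. Cells with compound receive 40 pM IL-6 for 5 h. Values are normalised to AC90 stimulation and AC90 JAK-inhibitor controls.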

[5] = target: Glucocorticoid receptor (Homo sapiens) (UniProt P04150); test: GR-EFC Redistribution (AID 451; calls by dose curve; note: potency is the fitted concentration of half-maximal effect); conditions: CHO-K1 GR-EFC translocation, beta-gal luminescence, 2 h
How it was run: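 Translocation of GR-ED fusion to nuclear EA restores b-gal, read by luminescence after 1 h room-temperature detection. Engineered CHO-K1 biosensor cells, 1,000/well, exposed 2 h at 37 C to titrations up to 46 uM final.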

[6] = target: Mitogen-activated protein kinase 10 (Mus musculus) (UniProt Q61831); test: JNK3 AlphaScreen Assay (AID 530); conditions: JNK3 lysate, c-Jun phosphorylation; series mostly up to 57.1 µM;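 note: kinase came from lysate of stimulated human HepG2 cells; signal reports phosphorylation of biotinylated GST-cJun 1-79 at Ser73 with 10 µM ATP; % is set by controls: 0 for no effect and ±100 for the full control effect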
How it was run: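 qHTS titrations with 15 min compound pre-incubation before adding ATP (10 uM final). Read-out: AlphaScreen of Ser73-phosphorylated biotin-GST-cJun using HepG2 lysate JNK3 activated by IL-1β and TNFα.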

[7] = qHTS Assay for Lipid Storage Modulators (AID 1519; calls by dose curve); conditions: Drosophila S3 cells, BODIPY lipid droplet/cell ratio, laser cytometry, cells loaded with oleic acid; for activity change, negative = inhibition: at 57.5 µM (top of the series)
How it was run: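 Cells seeded at 5,000 per well were treated with compounds over a concentration series and loaded with oleic acid (400 uM, as added). Lipid droplet fluorescence (488 nm excitation, 500-530 nm channel) was read by laser-scanning cytometry and normalized to 20 uM Triacsin C.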

[8] = Primary qHTS for small molecule stabilizers of the endoplasmic reticulum resident proteome: Secreted ER Calcium Modulated Protein (SERCaMP) assay (AID 1508630; active = well fitted curve in the direction sought with a large enough effect; an effect the other way counts as inactive or inconclusive; note: % is set by controls: 0 for no effect and ±100 for the full control effect); conditions: SH-SY5Y GLuc-SERCaMP (Gaussia luciferase released on ER calcium loss) secretion, thapsigargin, luminescence; series mostly up to 38.4 µM
How it was run: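 The SH-SY5Y reporter protocol was run at 3 concentrations up to 38.3 uM (primary) or 11 concentrations (follow-up): 16 h compound, 100 nM thapsigargin for 4 h, then extracellular luciferase luminescence.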

[9] = AP1 Signaling Pathway (AID 357); conditions: ME-180 (cervical carcinoma) AP-1-bla reporter, EGF-induced, beta-lactamase ratio, 5 h; at 7.69 µM (top of the series) unless noted
How it was run: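 Cells are seeded overnight, exposed to compound titrations and an EC50 level of EGF for 5 hours at 37 °C, then loaded with CCF4 dye for 2.5 hours. Beta-lactamase activity under the AP-1 element is read as a blue/green ratio.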

[10] = target: Glucocorticoid receptor (Homo sapiens) (UniProt P04150); test: GR-GFP Redistribution (AID 450;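 active = compounds whose dose series gives a full or clear partial fitted curve of increased nuclear translocation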; note: potency is the fitted concentration of half-maximal effect); conditions: U2OS GR-GFP nuclear translocation, laser cytometry, 2 h
[11] = target: 3',5'-cyclic-AMP phosphodiesterase 4B (Homo sapiens) (UniProt Q07343); test: qHTS Assay for Inhibitors of PDE-IV (AID 607; active = well fitted activation curve with a large enough effect in the main read-out, with a control signal flat, not every such curve was filed as active; note: % of control where 0% means no effect); conditions: HEK293 ACTOne CNG channel cells, membrane potential fluorescence; series mostly up to 22.9 µM
How it was run: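 Cell-based read-out of cAMP via a modified cyclic nucleotide-gated channel and membrane potential dye (535/590 nm) in HEK293 cells expressing PDE4 endogenously. Compounds tested up to 22.9 uM final; 100 uM RO 20-1724 reference.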

[12] = target: Cytochrome P450 3A4 (Homo sapiens) (UniProt P08684); test: qHTS Assay for Inhibitors and Substrates of Cytochrome P450 3A4 (AID 884; active = well fitted curve in the direction sought with a large enough effect; an effect the other way counts as inactive or inconclusive; note: % is set by controls: 0 for no effect and ±100 for the full control effect; nearly all actives have a fitted effect of over 50% in size); conditions: recombinant CYP3A4, Luciferin-PPXE luminescence; series mostly up to 57.1 µM
How it was run: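 Luminescent readout of luciferin produced by CYP3A4 (20 nM) dealkylation of Luciferin-PPXE, 25 uM (its KM). NADPH-driven reaction ran 60 min at RT after 10 min compound preincubation; data scaled to 57 uM ketoconazole as 100% inhibition.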

[13] = target: Cytochrome P450 3A4 (Homo sapiens) (UniProt P08684); test: qHTS Assay for Activators of Cytochrome P450 3A4 (AID 885; active = well fitted curve in the direction sought with a large enough effect; an effect the other way counts as inactive or inconclusive; note: nearly all actives have a fitted effect of over 65% in size); conditions: recombinant CYP3A4, Luciferin-PPXE luminescence, 60 min; series mostly up to 57.1 µM
How it was run: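 Luminescent readout of luciferin formed from 25 uM Luciferin-PPXE (KM level) by 20 nM CYP3A4 in 200 mM KPO4, with 60 min NADPH-driven reaction at room temperature after 10 min compound exposure. Ketoconazole (57 uM) defined 100% inhibition.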

[14] = target: Dual specificity protein kinase CLK4 (Homo sapiens) (UniProt Q9HAZ1); test: qHTS Assay for Inhibitors of CDC-like Kinase 4 (Kinase-Glo Assay) (AID 1770; active = well fitted curve in the direction sought with a large enough effect; an effect the other way counts as inactive or inconclusive; note: potency is the fitted concentration of half-maximal effect; nearly all actives have a fitted effect of over 65% in size); conditions: recombinant Clk4, Kinase-Glo ATP depletion luminescence; series mostly up to 66.7 µM
How it was run: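 25 nM Clk4 with 100 uM RS repeat peptide and 1 uM ATP (final) in Tris pH7.5, 10 mM MgCl2, 4.5 h at room temperature. Remaining ATP measured by Kinase-Glo luciferase luminescence.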

[15] = target: Dual specificity protein kinase CLK4 (Homo sapiens) (UniProt Q9HAZ1); test: qHTS Assay for Inhibitors of CDC-like Kinase 4 (ADP-Glo Assay) (AID 1771; active = well fitted curve in the direction sought with a large enough effect; an effect the other way counts as inactive or inconclusive; note: potency is the fitted concentration of half-maximal effect; nearly all actives have a fitted effect of over 70% in size); conditions: recombinant CLK4, ADP-Glo luminescence; series mostly up to 80 µM
How it was run: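 Compounds are pin-transferred onto substrate mix (100 uM RS peptide, 1 uM ATP), then 25 nM Clk4 is added. After 1 hr at room temperature, ADP-Glo reagent runs 45 min, detection reagent 30 min, then luminescence is read.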

[16] = target: Ubiquitin carboxyl-terminal hydrolase 1 (Homo sapiens) (UniProt O94782); test: Inhibitors of USP1/UAF1: Pilot qHTS (AID 504865; active = well fitted curve in the direction sought with a large enough effect; an effect the other way counts as inactive or inconclusive;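 note: rhodamine fluorescence freed from ubiquitin-rhodamine substrate followed over time; top concentration of the series differs between compounds; % is set by controls: 0 for no effect and ±100 for the full control effect; nearly all actives have a fitted effect of over 35% in size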); conditions: purified USP1/UAF1, Ub-rhodamine cleavage fluorescence; series mostly up to 54.9 µM
How it was run: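 USP1/UAF1 complex at 1 nM preincubated 15 min at room temperature with compound, then Ub-Rho substrate added at 150 nM final. Fluorescence (480/540 nm) read kinetically in 50 mM HEPES pH 7.8, 0.5 mM EDTA, 1 mM TCEP, 0.1 mg/ml BSA, 0.01% Tween-20.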

[17] = measured here: cell count channel max response
[18] = measured here: lipid channel max response

Sequence of Glucocorticoid receptor (Homo sapiens) (P04150 whole entry, looked up, the tested form may be a part): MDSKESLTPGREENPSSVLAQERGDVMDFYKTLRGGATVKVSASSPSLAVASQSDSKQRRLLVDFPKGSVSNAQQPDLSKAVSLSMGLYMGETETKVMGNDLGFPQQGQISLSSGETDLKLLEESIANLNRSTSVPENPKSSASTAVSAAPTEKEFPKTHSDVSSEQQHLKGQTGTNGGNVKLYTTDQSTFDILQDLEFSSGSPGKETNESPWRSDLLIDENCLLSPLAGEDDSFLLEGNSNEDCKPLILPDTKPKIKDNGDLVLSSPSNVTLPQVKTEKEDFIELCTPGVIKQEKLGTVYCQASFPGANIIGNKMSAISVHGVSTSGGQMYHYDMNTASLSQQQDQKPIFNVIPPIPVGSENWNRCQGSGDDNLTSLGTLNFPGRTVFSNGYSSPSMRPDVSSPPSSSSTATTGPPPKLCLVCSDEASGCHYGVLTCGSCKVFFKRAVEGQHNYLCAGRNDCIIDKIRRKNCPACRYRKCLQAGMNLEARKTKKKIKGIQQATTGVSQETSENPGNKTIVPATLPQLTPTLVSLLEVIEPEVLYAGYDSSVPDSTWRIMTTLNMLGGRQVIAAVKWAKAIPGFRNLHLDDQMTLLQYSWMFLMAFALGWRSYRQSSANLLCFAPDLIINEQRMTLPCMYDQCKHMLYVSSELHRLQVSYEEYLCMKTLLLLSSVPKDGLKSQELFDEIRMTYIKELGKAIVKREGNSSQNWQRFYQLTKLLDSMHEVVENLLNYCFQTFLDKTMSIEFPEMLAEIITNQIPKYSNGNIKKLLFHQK
Sequence of 3',5'-cyclic-AMP phosphodiesterase 4B (Homo sapiens) (Q07343 whole entry, looked up): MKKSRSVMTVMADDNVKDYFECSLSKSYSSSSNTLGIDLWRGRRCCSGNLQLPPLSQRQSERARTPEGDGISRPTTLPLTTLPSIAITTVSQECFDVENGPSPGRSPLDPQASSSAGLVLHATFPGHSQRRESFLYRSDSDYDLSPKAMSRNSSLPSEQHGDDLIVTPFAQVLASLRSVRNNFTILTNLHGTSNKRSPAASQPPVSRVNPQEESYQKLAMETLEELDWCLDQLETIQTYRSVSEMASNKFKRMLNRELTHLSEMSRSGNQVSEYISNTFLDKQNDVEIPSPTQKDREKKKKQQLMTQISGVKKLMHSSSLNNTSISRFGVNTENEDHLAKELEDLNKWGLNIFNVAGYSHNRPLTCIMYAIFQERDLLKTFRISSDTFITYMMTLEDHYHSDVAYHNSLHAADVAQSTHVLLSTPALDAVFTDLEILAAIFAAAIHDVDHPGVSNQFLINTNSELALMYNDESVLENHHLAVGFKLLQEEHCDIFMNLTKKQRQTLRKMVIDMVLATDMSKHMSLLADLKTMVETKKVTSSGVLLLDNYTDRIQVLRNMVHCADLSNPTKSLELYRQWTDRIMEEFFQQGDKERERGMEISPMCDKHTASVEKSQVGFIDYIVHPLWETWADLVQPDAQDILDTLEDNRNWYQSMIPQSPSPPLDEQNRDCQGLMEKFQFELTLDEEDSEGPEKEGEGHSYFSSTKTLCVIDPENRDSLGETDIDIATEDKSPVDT
Sequence of Cytochrome P450 1A2 (Homo sapiens) (P05177 whole entry, looked up): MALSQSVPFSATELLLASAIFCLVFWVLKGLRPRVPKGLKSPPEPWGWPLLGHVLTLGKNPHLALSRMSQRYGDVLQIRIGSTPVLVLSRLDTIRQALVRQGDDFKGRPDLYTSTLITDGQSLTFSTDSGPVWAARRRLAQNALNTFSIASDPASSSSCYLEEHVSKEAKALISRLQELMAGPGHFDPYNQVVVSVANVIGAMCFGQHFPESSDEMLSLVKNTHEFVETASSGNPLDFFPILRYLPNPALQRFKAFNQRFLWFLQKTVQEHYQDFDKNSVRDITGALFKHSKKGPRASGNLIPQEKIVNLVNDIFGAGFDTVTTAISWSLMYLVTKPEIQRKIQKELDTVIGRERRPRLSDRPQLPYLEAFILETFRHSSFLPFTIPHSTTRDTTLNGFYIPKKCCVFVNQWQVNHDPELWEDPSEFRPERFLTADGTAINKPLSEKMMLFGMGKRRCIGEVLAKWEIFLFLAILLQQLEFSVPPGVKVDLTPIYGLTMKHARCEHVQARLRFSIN
Sequence of Dual specificity protein kinase CLK4 (Homo sapiens) (Q9HAZ1 whole entry, looked up): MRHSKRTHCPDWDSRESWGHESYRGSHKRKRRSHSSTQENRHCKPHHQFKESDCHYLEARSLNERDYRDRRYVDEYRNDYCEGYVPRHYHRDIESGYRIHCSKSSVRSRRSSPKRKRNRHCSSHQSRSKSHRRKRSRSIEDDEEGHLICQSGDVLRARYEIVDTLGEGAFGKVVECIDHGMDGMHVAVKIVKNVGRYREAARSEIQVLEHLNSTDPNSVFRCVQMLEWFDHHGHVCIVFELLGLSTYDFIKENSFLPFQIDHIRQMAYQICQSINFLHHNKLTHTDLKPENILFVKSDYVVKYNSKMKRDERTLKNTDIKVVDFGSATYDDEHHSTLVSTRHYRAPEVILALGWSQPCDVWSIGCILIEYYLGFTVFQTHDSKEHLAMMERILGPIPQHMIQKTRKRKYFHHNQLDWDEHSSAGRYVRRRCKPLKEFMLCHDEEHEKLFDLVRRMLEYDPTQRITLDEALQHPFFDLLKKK
Sequence of Lysosomal acid glucosylceramidase (Homo sapiens) (P04062 whole entry, looked up): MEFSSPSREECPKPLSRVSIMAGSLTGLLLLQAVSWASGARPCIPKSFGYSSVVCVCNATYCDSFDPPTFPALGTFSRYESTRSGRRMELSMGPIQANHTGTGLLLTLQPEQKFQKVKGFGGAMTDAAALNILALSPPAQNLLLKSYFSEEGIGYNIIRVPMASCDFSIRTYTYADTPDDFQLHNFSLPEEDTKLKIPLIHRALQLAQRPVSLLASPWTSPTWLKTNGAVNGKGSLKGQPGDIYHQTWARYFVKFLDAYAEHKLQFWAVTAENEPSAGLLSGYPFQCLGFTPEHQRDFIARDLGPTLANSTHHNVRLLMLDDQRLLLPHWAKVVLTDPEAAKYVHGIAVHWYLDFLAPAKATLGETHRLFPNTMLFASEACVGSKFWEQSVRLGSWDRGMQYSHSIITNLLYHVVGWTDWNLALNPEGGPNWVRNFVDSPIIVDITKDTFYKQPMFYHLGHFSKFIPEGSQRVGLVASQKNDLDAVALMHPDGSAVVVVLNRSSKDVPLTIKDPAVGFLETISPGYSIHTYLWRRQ
Sequence of Cytochrome P450 3A4 (Homo sapiens) (P08684 whole entry, looked up): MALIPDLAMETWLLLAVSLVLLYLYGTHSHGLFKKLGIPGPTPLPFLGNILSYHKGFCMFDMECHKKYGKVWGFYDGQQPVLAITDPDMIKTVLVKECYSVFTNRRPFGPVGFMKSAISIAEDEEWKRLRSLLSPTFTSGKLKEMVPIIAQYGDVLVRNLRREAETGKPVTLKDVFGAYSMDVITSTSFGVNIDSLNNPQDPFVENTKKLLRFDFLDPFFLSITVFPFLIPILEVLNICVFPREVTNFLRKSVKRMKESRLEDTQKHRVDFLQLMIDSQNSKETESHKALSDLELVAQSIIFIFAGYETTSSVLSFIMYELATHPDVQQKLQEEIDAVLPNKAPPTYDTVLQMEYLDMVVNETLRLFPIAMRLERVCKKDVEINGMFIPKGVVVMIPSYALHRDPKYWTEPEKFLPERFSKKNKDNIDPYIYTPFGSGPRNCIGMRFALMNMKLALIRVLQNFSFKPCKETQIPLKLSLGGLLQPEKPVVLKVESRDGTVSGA
Sequence of Ubiquitin carboxyl-terminal hydrolase 1 (Homo sapiens) (O94782 whole entry, looked up): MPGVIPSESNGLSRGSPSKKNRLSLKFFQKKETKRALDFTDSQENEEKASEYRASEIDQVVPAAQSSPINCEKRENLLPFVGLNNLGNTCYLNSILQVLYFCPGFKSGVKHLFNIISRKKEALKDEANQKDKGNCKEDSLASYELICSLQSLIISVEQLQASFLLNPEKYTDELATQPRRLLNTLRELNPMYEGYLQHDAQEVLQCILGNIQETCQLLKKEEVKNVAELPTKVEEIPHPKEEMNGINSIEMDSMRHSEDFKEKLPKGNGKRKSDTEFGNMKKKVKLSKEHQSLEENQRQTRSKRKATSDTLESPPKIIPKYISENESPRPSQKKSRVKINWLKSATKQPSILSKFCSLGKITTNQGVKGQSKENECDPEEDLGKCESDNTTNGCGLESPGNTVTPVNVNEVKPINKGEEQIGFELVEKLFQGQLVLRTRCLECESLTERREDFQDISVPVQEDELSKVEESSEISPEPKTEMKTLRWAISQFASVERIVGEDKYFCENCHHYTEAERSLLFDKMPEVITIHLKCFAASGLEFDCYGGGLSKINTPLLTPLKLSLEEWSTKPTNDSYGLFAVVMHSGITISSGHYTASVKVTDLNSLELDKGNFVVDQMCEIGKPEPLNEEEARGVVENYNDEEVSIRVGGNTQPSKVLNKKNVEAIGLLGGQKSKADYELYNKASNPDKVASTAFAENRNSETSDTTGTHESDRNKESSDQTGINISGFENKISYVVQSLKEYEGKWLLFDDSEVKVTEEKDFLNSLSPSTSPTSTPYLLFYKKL

O=C(c1cccc(F)c1)N1CCC2(CCCN(c3ncccn3)C2)CC1
inactive: Potency [1] > 11.4 µM | activity change, negative = inhibition [3] -6.9% | activity, negative = inhibition [4] -4.43% | Potency [5] > 46 µM | outcome [6] | activity change, negative = inhibition [7] 3.73% | Potency [8]
1%: max response [7, 17]
9.03%: max response [7, 18]
active: Potency [2] 25.1 µM

Cn1c(=O)c(-c2cc(F)cc(F)c2)nc2cnc(Oc3ccccc3)nc21
16.5%: max response [7, 18]
inactive: activity change, negative = inhibition [9] -7.91% | activity change, negative = inhibition [3] 3.31% | activity, negative = inhibition [4] 0.814% | Potency [10] > 9.22 µM | Potency [5] > 46 µM | outcome [6] | Potency [11] | Potency [12] | activity change, negative = inhibition [7] -4.93% | Potency [8]
21.4%: max response [7, 17]

COC(=O)N1CCC2(CC1)CN(C(=O)Nc1cccc(C#N)c1)C2
inactive: activity change, negative = inhibition [9] 2.52% | Potency [2] | activity change, negative = inhibition [3] 6.57% | activity, negative = inhibition [4] -1.88% | Potency [5] > 46 µM | outcome [6] | Potency [11] | activity change, negative = inhibition [7] 4.73% | Potency [8]
-0.334%: max response [7, 17]
8.67%: max response [7, 18]

COc1cccc(-c2cc(N(C)Cc3ccco3)ncn2)c1
inactive: Potency [1] > 11.4 µM | activity change, negative = inhibition [9] 22.2% | activity change, negative = inhibition [3] -17.2% | activity, negative = inhibition [4] -2% | Potency [10] > 46 µM | Potency [5] > 46 µM | outcome [6] | Potency [11] | Potency [13] | Potency [16] | Potency [8]
active: Potency [2] 0.794 µM | Potency [14] 12.6 µM | Potency [15] 14.1 µM
